Data: PubChem BioAssay AID1259423 (Fisher Drug Discovery Resource Center, 2018)
Values joined by “and” are separate entries in the source; they are usually repeats but may differ in a detail not shown here. Equal entries are not always repeated. In all, about 270,000 compounds went through this assay and about 410 (0.15%) were called active. Rule as the data show it: active = activation above about 40%; inactive = the rest, inconclusive results apart. What follows is part of a selection rich in actives, with near analogues and random picks from the rest.

Tested on: Aedes aegypti neuropeptide Y-like receptor 7 (NPYLR7)
Assay: agonists of mosquito NPYLR7 receptor, primary screen, cell-based, Aedes aegypti, calcium fluorescence, mosquito biting behavior (AID 1259423);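 also: 0% = vehicle and 100% = reference agonist at the receptor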
Conditions: HEK293T NPYLR7/Galpha15, GCaMP6s calcium fluorescence, at 10 µM, stronger effect = higher value
[1] = measured here: Max-Min RFU normalised activation

Row | Structure (SMILES) | activation | activation [1]
1 | COCCN(Cc1cc(NC(=O)c2cccc(F)c2)ccc1N(C)C)C(=O)NC(C)(C)C | -2.37% (inactive) | -0.561%
2 | CON(C)C(=O)c1cccc(CN2CCS(=O)(=O)CC2)c1 | 7.7% (inactive) | 4.38%
3 | CC1(C)SC2C(NC(=O)COc3ccccc3)C(=O)N2C1C(=O)O (centres undefined) | -1.02% (inactive) | -6.97%
4 | Cc1csc(=Nc2ccccc2)n1C1CCCC1 | 1.06% (inactive) | 7.29%
5 | Cc1ccccc1-c1noc(CN2CCN(C(=O)c3cc(C4CC4)[nH]n3)CC2)n1 | 0.903% (inactive) | 0.506%
6 | CC1CN(c2ccc(/C=C(\C#N)c3nc4ccccc4[nH]3)o2)CC(C)O1 (centres undefined) | 81.4% (active) | 110%
7 | C/C(=N/Nc1nc2c(s1)CCCC2)c1ccc(Cl)cc1 | 0.513% (inactive) | 5.88%
8 | CCOC(=O)OC(C)OC(=O)C1N2C(=O)C(NC(=O)[C@H](N)c3ccccc3)C2SC1(C)C (some centres undefined) | -11.5% (inactive) | -16.7%
9 | COc1cccc(OC)c1-c1cnnc(NCCN2CCCc3ccccc32)n1 | 19.3% (inactive) | 11.8%
10 | CCOc1nc(-c2ccc(C(F)(F)F)cc2)n(-c2ccc(NCC(O)COCc3ccccc3)cc2)n1 (centres undefined) | -2.33% (inactive) | 4.92%
11 | O=C(c1ccc(-n2cnnn2)cc1)N1CCCC(N2CCCC2)C1 (centres undefined) | 6.38% (inactive) | 2.39%
12 | COc1cccc(CN(CC(O)COCC(C)C)CC2CCCO2)c1 (centres undefined) | 23.7% (inactive) | 17.6%
13 | OCc1ccc(CN2CCC(Oc3ccc(Cl)cc3)CC2)o1 | 2.49% (inactive) | 0.105%
14 | O=C1NC(c2ccc(Cl)cc2)C(C(=O)c2ccccc2)C(O)(C(F)(F)F)N1 (centres undefined) | -3.23% (inactive) | -4.42%
15 | Cc1nc2ccccc2c(=O)n1N=Cc1ccc(OCc2ccccc2)cc1 | -6.32% (inactive) | -12.4%
16 | Fc1ccc(N2CCC(N3CCCC(Nc4ccccc4)C3)CC2)cc1 (centres undefined) | -4.09% (inactive) and -0.074% (inactive) | -9.41% and 0.61%
17 | COc1ccc(-c2cccc(-c3nnc(C)s3)c2)c(OC)c1 | 2.95% (inactive) | 1.01%
18 | CC(C)COCC(O)CN(Cc1cccn1C)CC1CCCO1 (centres undefined) | 43.6% (active) | 42.4%
19 | CCOC(=O)Cc1csc(=Nc2ccc(OC)cc2)n1CCO | -15.9% (inactive) | -20.5%
20 | Cc1cccc(C(=O)O/N=C\c2ccc(Br)cc2)c1 | 0.973% (inactive) | 3.02%
21 | COc1ccc(C2SCCN2C(=O)c2cc3cc(Br)ccc3oc2=O)cc1 (centres undefined) | 1.99% (inactive) | -4.59%
22 | COc1ccc(OCC(O)CN(Cc2cccn2C)CC2CCCO2)cc1 (centres undefined) | 18.8% (inactive) | 19.6%
23 | c1ccc2c(-c3noc4c3CN(CC3CCCO3)CC4)cccc2c1 (centres undefined) | 14.2% (inactive) | 6.24%
24 | COc1cc(C=C2C=c3c(O)cccc3=C2O)cc(Cl)c1O | 203% (active) | 183%
25 | O=C(NCCCNC(=O)[C@H]1CCCN1C(=O)COc1ccc(Cl)cc1)c1ccc(F)cc1 | -0.263% (inactive) | 6.73%
26 | CC(=O)N1CCN(C(=O)COc2c(C)cc(Br)cc2Cl)CC1 | 2.73% (inactive) | 1.6%

Row | Structure (SMILES) | activation | activation [1]
27 | CC(C)c1ccc(C(=O)NCc2ccccc2CS(=O)(=O)N2CCOCC2)cc1 | -3.68% (inactive) | -3.21%
28 | COc1ccc(-n2nnc3c(N4CCN(C(=O)c5ccc(Br)o5)CC4)ncnc32)cc1 | -8.62% (inactive) | -14.8%
29 | NC(=O)CN1C(=O)COc2ccccc21 | -19.8% (inactive) | -26.8%
30 | COc1ccc(C)c2sc(N(Cc3ccccc3)C(=O)c3ccc([N+](=O)[O-])o3)nc12 | 3.04% (inactive) | 0.795%
31 | CCc1nc2c(OCC=C(C)C)cccn2c1N(C)C(=O)c1ccco1 | 6.84% (inactive) | -5.05%
32 | CCOC(=O)C(C)Sc1ccc(NC(=O)C(C)C)nn1 (centres undefined) | 0.376% (inactive) | -0.597%
33 | COc1ccc(C)c2sc(N(CCCN3CCOCC3)C(=O)c3ccc([N+](=O)[O-])cc3)nc12 | -0.485% (inactive) | -6.29%
34 | COc1ccc(OC)c(S(=O)(=O)N2CCCC(c3nc4ccccc4s3)C2)c1 (centres undefined) | -8.36% (inactive) | -7.77%
35 | CCc1cccc2sc(N(Cc3ccccn3)C(=O)c3cccc(S(=O)(=O)CC)c3)nc12 | 1.88% (inactive) | -3.52%
36 | CC(=O)N[C@H]1C[C@@H](c2c(C)nc3sccn23)O[C@@H](C2CCCCC2)C1 | 19.4% (inactive) | 3.2%
37 | COCCCN1COc2ccc3c(c2C1)O/C(=C\c1cccc(OC)c1OC)C3=O | 26.3% (inactive) | 20.7%
38 | N#CCc1nc2ncc(Br)cc2[nH]1 | -4.5% (inactive) | -5.31%
39 | COc1ccc(CN(CC(O)COCC(C)C)CC2CCCO2)cc1OC (centres undefined) | 1.65% (inactive) | 13.2%
40 | CCOc1ccc(C(=O)Nc2sc3c(c2-c2nc4ccccc4s2)CCN(C)C3)cc1 | 105% (active) | 107%
41 | CCCCCCCC(=O)Nc1c(-c2ccc(Cl)cc2)nc2cc(C)ccn12 | -5.12% (inactive) | 1.14%
42 | CC1CN(C(=O)NCC(C)N(C)c2ccccc2)CC(C)O1 (centres undefined) | 4.84% (inactive) | 1.94%
43 | C/C=C/c1cc(C(=O)N2CCN(CCO)CC2)cc(OC)c1OC | 2.68% (inactive) | 0.348%
44 | Fc1ccccc1-c1noc2c1CN(Cc1cccn1-c1ncccn1)CC2 | 8.24% (inactive) | 5.36%
45 | C=CCN(Cc1csc(COc2ccc(C)c(C)c2)n1)C(=O)c1cccc(OC)c1 | -4.71% (inactive) | 3.47%
46 | COc1ccc(C(=O)C=Cc2ccc(F)c(F)c2)cc1F | 2.38% (inactive) | -4.33%
47 | COCCNCC(=O)N(Cc1ccccc1)Cc1ccc(C)s1 | -5.15% (inactive) | -13.2%
48 | O=[N+]([O-])c1c(Nc2ccccc2)[nH]c2ccccc12 | 15.3% (inactive) | 12.9%
49 | CCCc1cc(=O)n2[nH]c(C)c(-c3cccc4ccccc34)c2n1 | -15.2% (inactive) | -20.4%
50 | N#Cc1cc2cc(Cl)cc(Cl)c2oc1=O | 189% (active) | 162%
51 | O=C(CNCCN1CCOCC1)N(Cc1ccccc1)Cc1cccs1 | -7.58% (inactive) | -12.6%
52 | Cc1cc2nc3c(=O)[nH]c(=O)nc-3n(C[C@H](O)[C@H](O)[C@H](O)CO)c2cc1C | 71.4% (active) | 64.2%
